Measurements as given in PubChem BioAssay.
Where “and” joins values, the source holds several entries; their conditions need not be identical. Equal entries are not always repeated. Unmarked numbers belong to inactive results. The list shows a part of the results. Calls of active or inactive are those of the source.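 The calls were made as follows, unless noted: active = mean inhibition above 46.68%, the untreated control wells mean plus 3 SD; inactive = the rest.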

How the values were obtained:
[1] = target: Nuclear receptor coactivator 1 (Homo sapiens) (UniProt Q15788); experiment: NCOA1 GAL4-fusion reporter inhibition – cell-based, luminescence, quadruplicate, confirmation (AID 588820); details: HEK293 GAL4-SRC1 luciferase reporter, at 3.6 µM, hits give high values;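 also: 0% = DMSO wells and 100% = gossypol 36 µM treated wells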
Chain of Nuclear receptor coactivator 1 (Homo sapiens) (Q15788 whole entry, looked up, the tested form may be a part): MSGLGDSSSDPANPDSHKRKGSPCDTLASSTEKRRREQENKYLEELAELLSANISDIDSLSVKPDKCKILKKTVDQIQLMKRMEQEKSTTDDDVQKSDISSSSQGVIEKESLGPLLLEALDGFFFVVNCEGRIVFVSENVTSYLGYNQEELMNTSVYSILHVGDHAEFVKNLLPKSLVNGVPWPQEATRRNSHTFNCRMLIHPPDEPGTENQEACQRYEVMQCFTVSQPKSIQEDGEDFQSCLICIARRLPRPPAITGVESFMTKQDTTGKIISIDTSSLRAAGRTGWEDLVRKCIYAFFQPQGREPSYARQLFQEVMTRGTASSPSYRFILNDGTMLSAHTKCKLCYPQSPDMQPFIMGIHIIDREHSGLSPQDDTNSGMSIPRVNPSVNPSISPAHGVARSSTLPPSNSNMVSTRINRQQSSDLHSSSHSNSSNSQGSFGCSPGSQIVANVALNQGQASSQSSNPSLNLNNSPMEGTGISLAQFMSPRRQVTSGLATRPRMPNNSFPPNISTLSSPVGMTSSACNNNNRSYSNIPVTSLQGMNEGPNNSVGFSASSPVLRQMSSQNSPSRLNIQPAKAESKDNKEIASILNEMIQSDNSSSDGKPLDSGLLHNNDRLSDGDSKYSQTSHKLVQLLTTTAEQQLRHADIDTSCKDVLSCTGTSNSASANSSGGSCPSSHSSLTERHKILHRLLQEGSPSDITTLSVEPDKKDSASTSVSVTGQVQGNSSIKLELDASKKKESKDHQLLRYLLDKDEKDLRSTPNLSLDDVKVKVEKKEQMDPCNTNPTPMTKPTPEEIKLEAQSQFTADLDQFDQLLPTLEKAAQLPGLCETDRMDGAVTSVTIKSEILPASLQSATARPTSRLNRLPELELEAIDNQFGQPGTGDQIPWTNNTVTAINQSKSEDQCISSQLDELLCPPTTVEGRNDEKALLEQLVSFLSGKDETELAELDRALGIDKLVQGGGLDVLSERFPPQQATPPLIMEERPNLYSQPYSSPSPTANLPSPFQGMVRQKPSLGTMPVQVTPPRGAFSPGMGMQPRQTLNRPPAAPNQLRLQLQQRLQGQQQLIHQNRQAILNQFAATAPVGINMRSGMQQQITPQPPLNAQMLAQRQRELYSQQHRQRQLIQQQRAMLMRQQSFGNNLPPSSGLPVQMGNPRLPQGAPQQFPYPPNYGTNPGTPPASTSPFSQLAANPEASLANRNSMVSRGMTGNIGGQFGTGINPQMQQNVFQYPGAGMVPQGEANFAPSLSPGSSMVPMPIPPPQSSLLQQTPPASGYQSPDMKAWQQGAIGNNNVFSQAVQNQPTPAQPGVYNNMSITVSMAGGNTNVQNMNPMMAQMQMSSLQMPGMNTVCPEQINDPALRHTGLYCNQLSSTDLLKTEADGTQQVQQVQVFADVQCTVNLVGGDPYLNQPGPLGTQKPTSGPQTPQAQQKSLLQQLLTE

[2] = repression of VP16-driven luciferase reporter – cell-based, luminescence, high throughput, counter-screen for SRC1 inhibitor project (AID 588824; in the data active = inhibition above about 25%); details: cell-based VP16 transactivation luciferase luminescence; at 3.6 µM; hits give high values
[3] = StAR promoter reporter inhibitors, counter-screen for LRH-1 inverse agonist project, cell-based, luminescence, high throughput (AID 651611; in the data active = inhibition above about 28%); details: StAR promoter luciferase reporter counterscreen, at 3.6 µM, hits give high values
[4] = target: Nuclear receptor subfamily 5 group A member 2 (Homo sapiens) (UniProt O00482); experiment: NR5A2 activity suppression in reporter cells – cell-based, luminescence, confirmation (AID 651613; in the data active = inhibition above about 42%;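 also: HEK293T cells co-transfected with LRH-1 and StAR promoter luciferase reporter; 0% = vehicle wells and 100% = parental cells lacking receptor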); details: cell-based LRH-1 luciferase reporter, inverse agonism; at 3.6 µM; hits give high values
Chain of Nuclear receptor subfamily 5 group A member 2 (Homo sapiens) (O00482 whole entry, looked up): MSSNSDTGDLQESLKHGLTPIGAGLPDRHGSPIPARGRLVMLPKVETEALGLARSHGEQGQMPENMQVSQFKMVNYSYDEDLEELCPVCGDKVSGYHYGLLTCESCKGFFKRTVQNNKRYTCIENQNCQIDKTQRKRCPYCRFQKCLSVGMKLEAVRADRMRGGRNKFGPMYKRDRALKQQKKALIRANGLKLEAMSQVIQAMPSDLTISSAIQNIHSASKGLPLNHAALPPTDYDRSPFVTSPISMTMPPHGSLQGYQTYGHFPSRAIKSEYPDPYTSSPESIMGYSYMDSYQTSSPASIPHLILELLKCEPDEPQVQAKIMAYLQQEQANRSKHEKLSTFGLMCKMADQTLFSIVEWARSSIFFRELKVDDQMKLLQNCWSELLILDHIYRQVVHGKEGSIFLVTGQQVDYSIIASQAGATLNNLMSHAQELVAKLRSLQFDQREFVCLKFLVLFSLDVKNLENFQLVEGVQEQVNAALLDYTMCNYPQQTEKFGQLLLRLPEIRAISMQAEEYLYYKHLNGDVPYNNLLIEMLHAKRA

[5] = target: Steroidogenic factor 1 (Homo sapiens) (UniProt Q13285); experiment: inverse agonism at SF1 nuclear receptor – cell-based, luminescence, high throughput, counter-screen for LRH-1 inverse agonist project (AID 651614; in the data active = inhibition above about 44%;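 also: cells cotransfected with StAR promoter reporter and SF1 expression vector; 0% = vehicle on cells with receptor and 100% = vehicle on cells lacking receptor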); details: cell-based SF1 luciferase reporter, at 3.6 µM, hits give high values
Chain of Steroidogenic factor 1 (Homo sapiens) (Q13285 whole entry, looked up, the tested form may be a part): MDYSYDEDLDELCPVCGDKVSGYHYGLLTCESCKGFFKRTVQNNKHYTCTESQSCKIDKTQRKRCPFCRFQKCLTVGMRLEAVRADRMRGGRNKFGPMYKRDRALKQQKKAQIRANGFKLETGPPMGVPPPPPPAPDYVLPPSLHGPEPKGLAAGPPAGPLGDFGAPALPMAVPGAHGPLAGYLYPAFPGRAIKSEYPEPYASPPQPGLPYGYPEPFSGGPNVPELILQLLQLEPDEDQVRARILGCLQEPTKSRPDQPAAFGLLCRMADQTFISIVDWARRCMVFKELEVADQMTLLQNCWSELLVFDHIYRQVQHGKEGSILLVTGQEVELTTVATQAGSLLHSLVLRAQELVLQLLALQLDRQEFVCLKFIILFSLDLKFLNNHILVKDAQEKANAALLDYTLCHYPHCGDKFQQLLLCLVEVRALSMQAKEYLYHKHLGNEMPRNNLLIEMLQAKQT

[6] = compounds suppressing VP16-driven luciferase signal – cell-based, luminescence, high throughput, counter-screen for LRH-1 inverse agonist project (AID 651615; in the data active = inhibition above about 33%); details: Gal4-VP16 luciferase reporter cells, at 3.6 µM, hits give high values
[7] = test system: transactivating tegument protein VP16 (Human herpesvirus 1); experiment: compounds suppressing VP16-driven luciferase signal – cell-based, luminescence, single concentration, counter-screen for SRC2 inhibitor project (AID 652007; in the data active = inhibition above about 36%); details: cell-based VP16 transactivation luciferase reporter, at 8.9 µM, hits give high values
[8] = target: Nuclear receptor coactivator 2 (Homo sapiens) (UniProt Q15596); experiment: inhibition of GAL4-SRC2 driven luciferase expression – cell-based, luminescence, HEK293, triplicate, confirmation (AID 652008;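 active = mean inhibition above 46.5%, the solvent-only control mean plus 3 SD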;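 also: 0% = DMSO-treated cells and 100% = Gossypol at 36 µM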); details: HEK293 GAL4-SRC2 luciferase reporter, at 8.9 µM, hits give high values
Chain of Nuclear receptor coactivator 2 (Homo sapiens) (Q15596 whole entry, looked up, the tested form may be a part): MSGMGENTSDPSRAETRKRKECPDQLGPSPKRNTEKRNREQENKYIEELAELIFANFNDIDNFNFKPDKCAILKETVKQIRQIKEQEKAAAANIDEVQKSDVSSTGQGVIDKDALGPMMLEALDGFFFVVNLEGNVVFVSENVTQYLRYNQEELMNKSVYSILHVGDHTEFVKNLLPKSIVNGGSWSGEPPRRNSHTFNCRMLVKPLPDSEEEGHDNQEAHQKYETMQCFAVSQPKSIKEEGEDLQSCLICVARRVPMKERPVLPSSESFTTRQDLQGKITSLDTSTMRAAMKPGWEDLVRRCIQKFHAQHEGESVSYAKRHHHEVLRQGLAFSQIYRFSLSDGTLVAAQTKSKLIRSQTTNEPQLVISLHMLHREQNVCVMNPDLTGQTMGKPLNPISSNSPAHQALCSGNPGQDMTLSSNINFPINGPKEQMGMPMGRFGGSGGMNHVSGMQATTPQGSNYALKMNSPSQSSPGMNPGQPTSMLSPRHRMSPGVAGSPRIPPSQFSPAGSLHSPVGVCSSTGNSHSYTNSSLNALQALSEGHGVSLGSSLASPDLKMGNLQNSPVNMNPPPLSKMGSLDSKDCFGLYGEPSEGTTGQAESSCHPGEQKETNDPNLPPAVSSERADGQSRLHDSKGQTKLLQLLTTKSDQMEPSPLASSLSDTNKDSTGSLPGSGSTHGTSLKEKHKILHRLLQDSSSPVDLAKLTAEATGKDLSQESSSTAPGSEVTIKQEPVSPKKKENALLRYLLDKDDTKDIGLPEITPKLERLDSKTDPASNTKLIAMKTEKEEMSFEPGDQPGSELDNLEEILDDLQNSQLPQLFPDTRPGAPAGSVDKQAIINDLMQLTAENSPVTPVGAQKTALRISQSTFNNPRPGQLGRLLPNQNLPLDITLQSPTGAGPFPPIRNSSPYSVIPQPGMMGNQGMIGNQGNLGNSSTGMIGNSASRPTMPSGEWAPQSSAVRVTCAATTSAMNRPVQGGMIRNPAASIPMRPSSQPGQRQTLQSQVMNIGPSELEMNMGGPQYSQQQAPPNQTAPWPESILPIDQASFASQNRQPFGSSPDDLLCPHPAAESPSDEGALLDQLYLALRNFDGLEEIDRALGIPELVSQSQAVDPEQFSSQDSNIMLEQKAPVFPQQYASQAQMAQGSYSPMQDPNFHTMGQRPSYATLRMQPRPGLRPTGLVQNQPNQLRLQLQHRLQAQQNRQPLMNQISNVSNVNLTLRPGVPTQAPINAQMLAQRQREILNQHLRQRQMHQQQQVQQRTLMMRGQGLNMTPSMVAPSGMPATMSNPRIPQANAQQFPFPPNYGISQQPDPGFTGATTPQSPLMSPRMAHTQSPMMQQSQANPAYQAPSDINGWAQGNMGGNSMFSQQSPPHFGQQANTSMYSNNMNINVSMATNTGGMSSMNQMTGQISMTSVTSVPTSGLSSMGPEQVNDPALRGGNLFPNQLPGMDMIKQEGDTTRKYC

[9] = target: Oxysterols receptor LXR-beta (Homo sapiens) (UniProt P55055); experiment: nonspecific reporter activation via LXR – cell-based, luminescence, HEK293, H. contortus campaign, counter-screen for hcDAF-12 agonist project, confirmation (AID 743027;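 active = mean percent activation of the reporter above a cutoff set as the average over tested compounds plus their standard deviation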); details: HEK293 Gal4-LXR tk-luc reporter, 24 h, at 6.8 µM, hits give high values, normalized: DMSO 0%, positive control 100%
Chain of Oxysterols receptor LXR-beta (Homo sapiens) (P55055 whole entry, looked up, the tested form may be a part): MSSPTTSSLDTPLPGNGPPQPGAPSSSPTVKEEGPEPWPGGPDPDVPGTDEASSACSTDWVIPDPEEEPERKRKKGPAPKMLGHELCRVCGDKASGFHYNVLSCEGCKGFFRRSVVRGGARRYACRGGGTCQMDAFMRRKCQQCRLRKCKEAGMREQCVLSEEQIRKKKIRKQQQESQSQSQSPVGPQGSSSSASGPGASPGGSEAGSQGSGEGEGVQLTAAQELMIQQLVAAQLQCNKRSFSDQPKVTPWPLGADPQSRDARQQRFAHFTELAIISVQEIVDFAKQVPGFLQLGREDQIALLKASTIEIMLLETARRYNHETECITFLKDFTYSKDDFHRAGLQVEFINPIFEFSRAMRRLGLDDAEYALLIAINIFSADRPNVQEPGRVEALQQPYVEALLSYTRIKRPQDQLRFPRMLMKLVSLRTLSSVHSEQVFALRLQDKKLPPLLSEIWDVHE

[10] = test system: Nuclear hormone receptor DAF-12 (Haemonchus contortus); experiment: hcDAF-12 luciferase reporter activation, retest – cell-based, luminescence, HEK293, lit1-tk-luc, triplicate, confirmation (AID 743032;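 active = mean activation across triplicate tests above the threshold derived from the earlier primary screen, cut at about 5.5% in these data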;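 also: 0% = DMSO only wells and 100% = 3 µM Δ7-dafachronic acid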); details: HEK293 hcDAF-12 lit1-tk-luc reporter, at 6.8 µM, hits give high values, % of Δ7-dafachronic acid response

Cc1cc2[nH]c3c(c[n+](C)c4ccccc34)c2cc1C
inhibition [1]: 20.9%
inhibition [2]: 47.8% (active)
inhibition [3]: 41.7% (active)
inhibition [4]: 100% (active)
inhibition [5]: 66.4% (active)
inhibition [6]: 84.2% (active)

O=C(CSc1nnnn1C1CC2CCC1C2)Nc1ccnc2ccccc12 (configuration not stated)
inhibition [1]: -14.4%
inhibition [2]: 44.7% (active)
inhibition [3]: 30% (active)
inhibition [4]: 61% (active)
inhibition [5]: 56.1% (active)
inhibition [6]: 59.1% (active)

CC1(C)CC(N2CCCC2)=CC(=[N+]2CCCCC2)C1
inhibition [1]: -1.69%
inhibition [2]: 31% (active)
inhibition [3]: 21.4%
inhibition [4]: 64.8% (active)
inhibition [5]: 54.3% (active)
inhibition [6]: 52.5% (active)

O=C(N/N=C/c1ccc(O)cc1)c1ccc(COc2cc(Cl)ccc2Cl)o1
inhibition [1]: -2.22%
inhibition [2]: 30.3% (active)
inhibition [3]: 22.3%
inhibition [4]: 42.3% (active)
inhibition [5]: 47.1% (active)
inhibition [6]: 57.9% (active)

Cc1ccc(C#CC[N+]2(CC#Cc3ccc(C)cc3)CCCCC2)cc1
inhibition [1]: 32.6%
inhibition [2]: 36.3% (active)
inhibition [3]: 40.5% (active)
inhibition [4]: 74.2% (active)
inhibition [5]: 65.3% (active)
inhibition [6]: 67.5% (active)

COc1cccc2c1C(=O)c1c(O)c3c(c(O)c1C2=O)C[C@@](O)(C(=O)CO)C[C@@H]3OC1CC(N)C(O)C(C)O1 (some centres not stated)
inhibition [1]: -127%
inhibition [2]: 71.4% (active)
inhibition [3]: -14.6%
inhibition [4]: 87.5% (active)
inhibition [5]: 70.6% (active)
inhibition [6]: 82.6% (active)

COc1ccc(NC(=O)C2Cc3c(-c4ccc5c(c4)OCO5)ccnc3O2)cc1OC (configuration not stated)
inhibition [1]: 0.9%
inhibition [2]: 34% (active)
inhibition [3]: 27.9% (active)
inhibition [4]: 53.5% (active)
inhibition [5]: 61.1% (active)
inhibition [6]: 43.5% (active)

CN(C)CCNc1ccc2ncn3c4ccc(O)cc4c(=O)c1c23
inhibition [1]: 23.2%
inhibition [2]: 52.9% (active)
inhibition [3]: 49.3% (active)
inhibition [4]: 81.6% (active)
inhibition [5]: 80.5% (active)
inhibition [6]: 79.9% (active)

O=C(CCl)Nc1ccc(Oc2cnc3ccccc3n2)cc1
inhibition [1]: 4.66%
inhibition [2]: 2.08%
inhibition [3]: 43.6% (active)
inhibition [4]: 74.4% (active)
inhibition [5]: 77.4% (active)
inhibition [6]: 18.3%
inhibition [7]: 19.5%
inhibition [8]: 46.6% (active)

C=C1C(=O)C23CCC4C(C)(C(=O)OC)CCCC4(C)C2CCC1(O)C3 (configuration not stated)
inhibition [1]: -0.73%
inhibition [2]: 53.7% (active)
inhibition [3]: 67.4% (active)
inhibition [4]: 70.5% (active)
inhibition [5]: 82.1% (active)
inhibition [6]: 74% (active)
inhibition [7]: 83.1% (active)
inhibition [8]: 98.2% (active)

O=C(NCCc1cccc(Cl)c1)c1ccc(OC2CCN(Cc3ccccn3)CC2)cc1
inhibition [1]: -20.2%
inhibition [2]: -8.94%
inhibition [7]: 12.7%
inhibition [8]: 39.1%

CN(c1ccc(C(=O)N2CCN(Cc3ccc4c(c3)OCO4)CC2)cc1)S(=O)(=O)c1ccccc1
inhibition [1]: 14.7%
inhibition [2]: 23%
inhibition [7]: 31%
inhibition [8]: 37.4%

COc1ccccc1NS(=O)(=O)c1cccc(NC(=O)c2cncc(Br)c2)c1
inhibition [1]: 20%
inhibition [2]: 25.1%
inhibition [7]: 14.8%
inhibition [8]: 21%

COc1cccc(N2CCN(c3c(C#N)c(C(F)(F)F)nn3C)CC2)c1
inhibition [1]: 48.8% (active)
inhibition [2]: 32.2% (active)
inhibition [7]: -6.45%
inhibition [8]: 41.6%

O=C1c2c(O)ccc(O)c2C(=O)c2c(NCCNCCO)ccc(NCCNCCO)c21
inhibition [1]: -142% and -11.9%
inhibition [2]: 20.7% and 0.91%
inhibition [4]: 77.4% (active)
inhibition [5]: 56.3% (active)

COc1ccc(CCNc2c(C)c(C)nc3ncnn23)cc1
inhibition [1]: -13.9%
inhibition [2]: 29.1% (active)
inhibition [4]: 58.5% (active)
inhibition [5]: 62.6% (active)

O=C1C=C(NCCc2cc(Br)c(O)c(Br)c2)C(=O)c2ncccc21
inhibition [1]: -170%
inhibition [2]: 14.2%
inhibition [7]: 4.39%
inhibition [8]: 25.9%

Cc1sc2ncnc(N3CCC(C(=O)N(C)CC(=O)Nc4cccc(F)c4)CC3)c2c1C
inhibition [1]: 33.5%
inhibition [2]: 22.7%
inhibition [7]: -11.2%
inhibition [8]: 25.1%

CN(C)CCNC(=O)c1ccc(Cl)c2cc3ccccc3nc12
inhibition [1]: 14.8%
inhibition [2]: 29.6% (active)
inhibition [3]: 70.1% (active)
inhibition [4]: 73.1% (active)
inhibition [5]: 67.4% (active)
inhibition [6]: 61% (active)
activation [9]: 0.85%
activation [10]: 8.92% (active)

CCN1CCN(C(=S)c2ccc(-c3ccccc3)cc2)CC1
inhibition [1]: 37.8%
inhibition [2]: 12.8%
inhibition [7]: 15.4%
inhibition [8]: 78.8% (active)

Cc1sc2ncnc(NC3CCN(Cc4ccccc4)CC3)c2c1C
inhibition [1]: -6.93%
inhibition [2]: 23.8%
inhibition [7]: 14.3%
inhibition [8]: 29%
